Shown are actives, neighbours in structure and some others; about 2.9% of the full set was active somewhere.
SNCA expr inh: inhibitors of alpha-synuclein (SNCA) gene expression | HEK-293 SNCA-luciferase knock-in, luminescence, 24 h | Potency, µM (doses to about 57.2 µM), without a hit: at the highest dose activity change, negative = inhibition, most hits filed as inhibitors | 0.17% of 140,000 active | AID 1671194;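 also: potency is read from the fitted curve at half-maximal effect; plate controls were DMSO cells for no effect and cell-free wells for full effect; nearly all actives have a fitted effect of over 45% in size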
IP6K1 inh: IP6K1 kinase inhibition | IP6K1 kinase, ADP-Glo luminescence, 2 h; active compounds read low | Q92551 | activity change, % (series mostly up to about 58 µM) | AID 1645851 | 0.81% of 140,000 active; in the data active = activity change below about -25%; also: % is scaled to controls: 0 for no effect and ±100 for the full control effect
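ADP-Glo luminescence measures ADP made by human IP6K1 during a 2 h RT reaction with ATP/IP6 (mix at 1.3 mM/130 uM); top library doses 57.5 and 19.1 uM final.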
HEK293 viab: reduces viability of HEK-293 SNCA reporter cells. HEK-293-SNCA-luc viability, GF-AFC fluorescence, 24 h. Potency, µM (highest dose often 57.1 µM), without a hit: top-dose activity change, negative = cytotoxicity, most hits filed as cytotoxic. 0.12% of 150,000 active;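 also: potency is read from the fitted curve at half-maximal effect; 0% = DMSO-treated cells and -100% = medium-only wells without cells; nearly all actives have a fitted effect of over 30% in size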
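HEK-293-SNCA-luc cells (1500/well) plated 24 h, then exposed 24 h to a dilution series; GF-AFC added 30 min at 37C, fluorescence 405/540 nm; normalised to medium-only and DMSO wells, Hill fit.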
KDM5B inh: inhibitors of human KDM5B histone demethylase | KDM5B demethylase, FDH-coupled NADH fluorescence (FDH is formaldehyde dehydrogenase) | Potency, µM (doses to about 57.7 µM), most hits filed as inhibitors | 2.6% of 220,000 active; also: potency is read from the fitted curve at half-maximal effect; 0% is about no effect; nearly all actives have a fitted effect of over 70% in size
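Here, H3K4me3 peptide (12.5 µM in substrate mix) is demethylated by KDM5BΔAP, 200 nM final, after 10 min compound exposure. Formaldehyde product is coupled through FDH (0.25 U/mL in mix) to NADH fluorescence; 30-min ΔRFU feeds dose-response curves.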
An asterisk follows results filed as active; i = inactive; ? = inconclusive; . = no result given; [ ] = another dose, or the depositor's remark. Unless noted, calls follow the shape of the dose curve; as a rule, active = well fitted curve in the direction sought with a large enough effect; inconclusive = small, poorly fitted or top-dose-only effect, or another doubt; inactive = no such curve, though single readings can be large; an effect the other way counts as inactive or inconclusive.

SMILES	SNCA expr inh	IP6K1 inh	HEK293 viab	KDM5B inh
O=C(/C(C=Nc1ccccc1Cl)=C(/O)c1ccco1)C(F)(F)F	.	.	.	i
Cc1cc(O)c2c(C)c(CC(=O)NCCN3CCOCC3)c(=O)oc2c1	.	.	.	i
CN(C)C(=O)c1cnn2ncccc12	37%[87.6 µM]	11	0%[87.6 µM]	32µM*
COc1nccnc1NC1CCN(C(=O)COc2ccc(C)cc2)CC1	-16%	2	-5%	28µM*
OC[C@@H]1O[C@H](CNCc2cccc(Cl)c2)[C@H](N2CCN(c3ccc(F)cc3)CC2)[C@@H]1O	-18%	5	-10%	?
COC(=O)N1CCC2(C1)N=C(c1ccccn1)C(=O)N2 (centres undefined)	-8%[87.6 µM]	-2	1%[87.6 µM]	35µM*
Cc1ccccc1-c1nc2cnccn2c1NCCC(=O)NCc1ccco1	-5%	-5	?	32µM*
NC(=O)c1ccc(NC(=O)C[C@H]2NC(=O)c3ccccc3NC2=O)cc1	8%	14	6%	i
O=C(c1ccc(C(F)(F)F)cc1)N1CCN(c2ccc3nnc(C4CC4)n3n2)CC1	.	4	.	.
Cc1c(C(=O)O)sc2ncnc(NCC3(O)CCCCC3)c12	-9%	25	-3%	20µM*
CCC1c2ccsc2CCN1C(=O)CNC(=O)c1ccc(Cl)c(Cl)c1 (centres undefined)	.	.	.	i
O=C(Nc1ccc(Cl)cc1)N1CCN(Cc2ccccc2-c2ccccc2F)CC1	?	-9	5%[12.5 µM]	.
CC(=O)NC1(C)CCN(Cc2ccc(-c3cccc4ncccc34)cc2)C1 (centres undefined)	14%[87.6 µM]	-7	-7%[87.6 µM]	40µM*
COC(=O)CNC(=O)c1cc(-c2ccc(Cl)nc2)nc2c1cnn2C	4%	1	-6%	79µM*
CC(=O)N1CC(CO)C2(CCN(Cc3cccc(C#N)c3)CC2)C1 (centres undefined)	8%	6	0%	i
Cc1noc(C)c1[S+](=O)([O-])N1CCCC2(COc3ccccc3C(=O)N2)C1 (centres undefined)	?	15	?	25µM*
c1cc(-c2cc3c(ccn3Cc3ccncc3)c(N3CCOCC3)n2)c2[nH]ncc2c1	?	828	-29%[87.6 µM]	25µM*
Cc1ccc2[nH]c(=O)c(CCC(=O)NC3CCN(Cc4ccccc4)CC3)cc2c1	5%	28	6%	25µM*
CCN(CC)c1cc(CCC(=O)NCCCN2CCN(C)CC2)ccn1	26%	2	-7%	25µM*
Cc1ccc2nc(C)cc(C(=O)N3CCC(c4cc(CC(=O)O)[nH]n4)CC3)c2c1	-13%	1	5%	i
COc1ccc(-c2cnc3[nH]cc(CC(=O)N4CCNC(=O)C4)c3c2)cc1	4%[87.6 µM]	-12	3%[87.6 µM]	35µM*
Cn1ncc2c(C(=O)NC3CCC3)cc(-c3ccc(C(F)(F)F)cc3)nc21	.	-12	.	.
O=C1Nc2ccccc2CN(Cc2ccc(F)cc2)C12CCNCC2	-4%	-13	-9%	45µM*
Cc1cn2nc(C(=O)NCc3ccccc3C)cc2c(N(C)Cc2ccccc2)n1	?	15	2%	14µM*
CC(NC(=O)c1n[nH]c2ccccc12)C(=O)N1CCN(c2ccccn2)CC1 (centres undefined)	2%	2	5%	22µM*
SMILES	SNCA expr inh	IP6K1 inh	HEK293 viab	KDM5B inh
O=C(O)c1cc(-c2cccs2)nc2ccc(Cl)cc12	.	.	.	i
COc1ccc(NC2CCCN(C(=O)COc3ccc(C)cc3)C2)cc1 (centres undefined)	.	.	.	i
CC1=CC(=O)C2=C(C)C[C@H](OC(=O)c3ccccc3Br)[C@@H]3[C@H](OC(=O)[C@H]3C)[C@@H]12	.	.	.	i
CC(C)c1cc(CN(C)Cc2cn[nH]c2-c2ccc(F)cc2)no1	6%	1	-26%	28µM*
c1cc(CN2CCNc3cc(-c4ccsc4)ncc3C2)ccn1	7%[87.6 µM]	-16	9%[87.6 µM]	35µM*
Cc1ccc(C2Cn3nnc(-c4noc(-c5ccc(N(C)C)cc5)n4)c3CO2)cc1 (centres undefined)	38%	8	-1%	?
CCc1ccc(CNC(=O)c2cc3c(N4CCCC4)nc(C)cn3n2)cc1	-25%	-10	8%	25µM*
O=C(Cc1ccc(F)cc1)Nc1cc(-c2cccnc2)nn1-c1ccccc1	-12%	-13	-2%	.
COC[C@@H]1CN(c2cnccn2)C[C@H]1C(=O)NCc1ccccc1F	-6%	0	?	20µM*
COc1ccc(-c2noc([C@@H]3C[C@@H](O)CN3Cc3cc4ccccc4o3)n2)cc1	38%[87.6 µM]	3	-10%[87.6 µM]	32µM*
O=C(NCC(F)F)C1CCCCN1Cc1ccc(-c2ccsc2)cc1 (centres undefined)	29%	-9	1%	.
O=C(c1ccc(F)cc1Cl)N1CCc2c(nc3cc[nH]n3c2=O)C1	-6%	8	7%	28µM*
O=C1COCCN1c1cc(-c2cccc(F)c2)cn2cncc12	-10%[87.6 µM]	12	0%[87.6 µM]	35µM*
Fc1cccc(-c2cnc(Nc3ccc(N4CCOCC4)cc3)c3c2CCO3)c1	17%[87.6 µM]	-13	1%[87.6 µM]	32µM*
CCN1CCN(c2nc(SC)nc(-c3ccc(Cl)cc3)c2C#N)CC1	.	.	.	i
O=C(c1ccc(Cl)nc1)N1CCC2(CC1)CC(c1cccc(C(F)(F)F)c1)=NO2	.	21	.	.
Cc1cn2nc(C(=O)NCc3ccncc3)cc2c(N2CCSCC2)n1	-4%	-4	27%	i
COc1ccccc1CN1CCCn2nc(C)c(-c3ccccc3C(N)=O)c21	3.5µM*	13	?	32µM*
CSc1ccc(NC(=O)c2cc3c(s2)CN(C2CC2)C3)cc1	68%	-5	-1%	22µM*
OCC1CN(c2ncccn2)CC12CCN(Cc1c[nH]c3ccccc13)CC2 (centres undefined)	13%	18	2%	?
CC(=O)N1CCC(C(=O)N2CCN3C(=O)c4cc(-c5ccc6c(c5)OCO6)ccc4NC(=O)[C@H]3C2)CC1	11%	-1	9%	?
CCn1cnnc1CCNC(=O)c1cc(-c2ccc(C)cc2)nc2ccccc12	?	9	3%	28µM*
CC(C)N1CC2CCC(C1)N2Cc1cccc(-c2cccs2)c1	6%	-1	-5%	i
COc1cc(OC)cc(C(=O)N[C@@H]2CN(C)C[C@H]2CN(C)C)c1	6%	-6	5%	?
COc1ccc(-c2ccnc3nc(C(C)C)nn23)cc1OC	-16%	-5	0%	28µM*
CCC(CC)C(=O)N1CCN(C(=O)c2ccccc2C(=O)c2ccc(F)cc2)CC1	.	.	.	i

Screening results from PubChem BioAssay.
